PubChem BioAssay (NCI)
This is part of a sample that, as a whole, favours compounds with a hit. Of some 83,000 tested, about 20% had one in any assay.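 Step 1: grow cells in 96-well plates. Step 2: add test compound at a single concentration. Step 3: incubate 48 h. Step 4: record percent growth.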 A number with no mark means an inactive call. Calls of active or inactive are those of the source. Rule for the calls: active = growth percent below 10; inactive = the rest.

Key:
Test in all cases: NCI-60 one-dose screen, 48 h (100 = growth as untreated, 0 = no growth, -100 = all killed)
Conditions in all cases: 10 µM unless noted
[1] = tested on: T-47D breast
[2] = tested on: BT-549 breast
[3] = tested on: MDA-MB-435 melanoma
[4] = tested on: SW-620 colon
[5] = tested on: MCF7 breast
[6] = tested on: HCT-116 colon
[7] = tested on: HCC-2998 colon
[8] = tested on: KM12 colon

`CCN(CC)c1ccc(/C=N/NC(=O)c2ccc(NS(C)(=O)=O)cc2)cc1` gave a growth [1] of 27.4%, a growth [2] of 28.4% and a growth [3] of 37.3%. The growth [4] was 40.5%, the growth [5] was 9.25% (active) and the growth [6] was 21.3%. It also gave a growth [7] of 45.7% and a growth [8] of 18.1%.

`O=C(Nc1cccc(Cl)c1)Nc1nc2cc([N+](=O)[O-])ccc2o1` was tested, and the growth [1] was 15.4%, the growth [2] was 67.1% and the growth [3] was 40.9%. The growth [4] was 22.3%, the growth [5] was 36.8% and the growth [6] was 26.8%. The growth [7] was 39% and the growth [8] was 26.5%.

Compound `COc1ccc(/C=N/NC(=O)c2c(N)nn(C)c2Nc2ccccc2)cc1Oc1ccccc1` has a growth [1] of 78.1%, a growth [2] of 94.1% and a growth [3] of 101%. It also gave a growth [4] of 100%, a growth [5] of 75.3% and a growth [6] of 79.8%. The growth [7] was 101% and the growth [8] was 92.7%.

With `C#Cc1cc(OC)c(C(=O)Nc2ccc(F)cc2C(=O)Nc2cccc(S(=O)(=O)C(F)(F)F)c2)cn1` the growth [1] was 23.4%, the growth [2] was 1.8% (active) and the growth [3] was 10.2%. For the same compound, the growth [4] was 5.83% (active), the growth [5] was 13.1% and the growth [6] was 3.82% (active). The growth [7] was 47.8% and the growth [8] was 4.44% (active).

`C#C[C@]1(O)CC[C@H]2[C@@H]3CC=C4c5sc(Nc6cc(Cl)ccc6OC)nc5CC[C@]4(C)[C@H]3CC[C@@]21C` was tested, and the growth [1] was 31.2%, the growth [2] was 3.68% (active) and the growth [3] was -0.171% (active). The growth [4] was -20.7% (active), the growth [5] was -15.1% (active) and the growth [6] was 7.63% (active). For the same compound, the growth [7] was 54.3% and the growth [8] was 31.9%.

`N#C/C(=C\c1ccc(-c2ccc(Cl)c(Cl)c2)o1)C(=O)Nc1ncc(Cc2ccc(Cl)cc2)s1` showed a growth [1] of 17.9%, a growth [2] of 42.1% and a growth [3] of 26.9%. For the same compound, the growth [4] was 10.8%, the growth [5] was 58.7% and the growth [6] was 9.52% (active). The growth [7] was 81.8% and the growth [8] was 19.6%.

`CC1=Cc2ccccc2OC12C=Cc1ccccc1O2` (stereo not drawn) showed a growth [1] of 81.8%, a growth [2] of 106% and a growth [3] of 105%. For the same compound, the growth [4] was 101%, the growth [5] was 82.6% and the growth [6] was 99.3%. For the same compound, the growth [7] was 99.9% and the growth [8] was 97.6%.

`COc1cc(C(=O)c2cc(C(C)=O)c3cccc(C)n23)cc(OC)c1OC` was tested, and the growth [1] was 20.3%, the growth [2] was 25.8% and the growth [3] was -30.1% (active). It also gave a growth [4] of 26%, a growth [5] of 20.3% and a growth [6] of 16.6%. The growth [7] was 61.1% and the growth [8] was 29.8%.

Compound `O=C1[C@@H]2Cc3c([nH]c4ccccc34)[C@@H](c3ccc(Cl)cc3)N2C(=O)CN1C1CCN(Cc2c(F)cccc2F)CC1` has a growth [1] of 56.8%, a growth [2] of 46.3% and a growth [3] of 46.9%. For the same compound, the growth [4] was 48.6%, the growth [5] was 15.3% and the growth [6] was 17.8%. The growth [7] was 6.16% (active) and the growth [8] was 35.1%.

`COc1cc2cc(Oc3ccc(NC(=O)c4cc(C(F)(F)F)cc(C(F)(F)F)c4)cc3)c(C)nc2cc1OCCN1CCOCC1` gave a growth [1] of 84.7%, a growth [2] of 71.4% and a growth [3] of 65.4%. For the same compound, the growth [4] was 97.2%, the growth [5] was 26.4% and the growth [6] was 11.9%. The growth [7] was 113% and the growth [8] was 73.5%.

Compound `CC1=C(C)C(=O)C(Nc2ccc3c(c2)OCCO3)=C(Br)C1=O` has a growth [1] of 80.5%, a growth [2] of 101% and a growth [3] of 102%. The growth [4] was 107%, the growth [5] was 78.2% and the growth [6] was 90.6%. It also gave a growth [7] of 102% and a growth [8] of 93.7%.

For `COc1ccc2c(c1)c(/C=N/Nc1ccnc3cc(Cl)ccc13)cn2C`, the growth [1] was -64.1% (active), the growth [2] was -76.9% (active) and the growth [3] was -92.9% (active). The growth [4] was -76.6% (active), the growth [5] was -80.2% (active) and the growth [6] was -82.3% (active). The growth [7] was -86.3% (active) and the growth [8] was -78.1% (active).

`COc1ccc(/C=N/NC(=O)CSc2nc(-c3cnccn3)cc(-c3cccs3)c2C#N)cc1OC` showed a growth [1] of 93.9%, a growth [2] of 38% and a growth [3] of 78.9%. The growth [4] was 60.8%, the growth [5] was 53.7% and the growth [6] was 55.4%. The growth [7] was 47.3% and the growth [8] was 51.4%.

In the case of `COC(=O)c1cccc(NC2=CC(=O)C(C)=C(C)C2=O)c1`, the growth [1] is reported as 64.4%, the growth [2] is reported as 101% and the growth [3] is reported as 101%. The growth [4] was 104%, the growth [5] was 71.3% and the growth [6] was 66.7%. It also gave a growth [7] of 110% and a growth [8] of 97.1%.

`CCCCCCN1C=C/C(=C\C(=O)n2ccc3ccccc32)c2ccccc21` gave a growth [1] of 31.1%, a growth [2] of 65% and a growth [3] of 84%. It also gave a growth [4] of 79.2%, a growth [5] of 29.2% and a growth [6] of 48.4%. The growth [7] was 34.6% and the growth [8] was 67.1%.

With `O=C(CCCCCCNC(=O)C(O)(O)C(F)(F)F)Nc1ccc(-c2ccccc2)cc1` the growth [1] was 11.5%, the growth [2] was 14.8% and the growth [3] was 7.66% (active). For the same compound, the growth [4] was 2.53% (active), the growth [5] was 9.59% (active) and the growth [6] was 4.14% (active). For the same compound, the growth [7] was -0.948% (active) and the growth [8] was 8.38% (active).

For `Cc1ccc2c(n1)C(=O)C(Cl)=C(Nc1cccc(C(F)(F)F)c1)C2=O`, the growth [1] was -41.9% (active), the growth [2] was 123% and the growth [3] was 71.3%. The growth [4] was -0.806% (active), the growth [5] was -54.7% (active) and the growth [6] was -25.9% (active). The growth [7] was 108% and the growth [8] was 106%.

Work on `Clc1ccc(CSc2nnc(-c3ccc(Cl)cc3)n2-c2ccccc2)cc1` yielded a growth [1] of 80.9%, a growth [2] of 58.6% and a growth [3] of 90%. For the same compound, the growth [4] was 91.6%, the growth [5] was 84.5% and the growth [6] was 75.3%. For the same compound, the growth [7] was 95.8% and the growth [8] was 92.6%.

`COc1ccc(-c2cc(-c3ccc(N4CCOCC4)cc3)n3c(n2)nc2ccccc23)cc1OC` was tested, and the growth [1] was 81%, the growth [2] was 82.3% and the growth [3] was 93.1%. The growth [4] was 99.2%, the growth [5] was 90.1% and the growth [6] was 96%. For the same compound, the growth [7] was 110% and the growth [8] was 99%.

With `O=C(Nc1cccc(C(F)(F)F)c1)N1CCN(c2cc(-c3cn(-c4ccccc4)nc3-c3cccc(O)c3)ccn2)CC1` the growth [1] was -5.55% (active), the growth [2] was 55.4% and the growth [3] was 47.3%. For the same compound, the growth [4] was 52.3%, the growth [5] was 25.3% and the growth [6] was 27.4%. It also gave a growth [7] of 86.3% and a growth [8] of 32%.

For `CC(C)C(/C=C/c1[nH]ncc1-c1cc(Cl)ccc1O)N1CCOCC1` (stereo not drawn), the growth [1] was 94.9%, the growth [2] was 90% and the growth [3] was 95.8%. For the same compound, the growth [4] was 98.4%, the growth [5] was 76.8% and the growth [6] was 89.3%. For the same compound, the growth [7] was 104% and the growth [8] was 99.6%.

For `N#Cc1c(-c2ccc(Br)cc2)cc(-c2c[nH]c3ccccc23)nc1N`, the growth [1] was 29.7%, the growth [2] was 32.1% and the growth [3] was 0.353% (active). For the same compound, the growth [4] was 27.8%, the growth [5] was 18.5% and the growth [6] was 27.6%. It also gave a growth [7] of 60.3% and a growth [8] of 28%.

For `C#CCN(C)CCCOc1ccc(NC(=O)CCCCCCCCC(=O)NO)cc1Cl`, the growth [1] was 72.6%, the growth [2] was 92.5% and the growth [3] was 74.2%. The growth [4] was 63.1%, the growth [5] was 31.9% and the growth [6] was 39.2%. It also gave a growth [7] of 71.8% and a growth [8] of 83.4%.

`N#C/C(=C\c1cccc2c1OCO2)C(=O)Nc1sc2c(c1C#N)CCCC2` gave a growth [1] of 93.8%, a growth [2] of 107% and a growth [3] of 103%. It also gave a growth [4] of 106%, a growth [5] of 97.6% and a growth [6] of 98.4%. The growth [7] was 120% and the growth [8] was 103%.

`COc1cc(OC)cc(-c2cc(-c3c[nH]c4ccccc34)nc(-c3c[nH]c4ccccc34)c2C#N)c1` was tested, and the growth [1] was 98.3%, the growth [2] was 104% and the growth [3] was 99.4%. For the same compound, the growth [4] was 103%, the growth [5] was 90.7% and the growth [6] was 101%. It also gave a growth [7] of 113% and a growth [8] of 98.7%.

Work on `CC(C)(C)c1cc(NC(=O)Nc2ccc(-c3cn4c5c(sc4n3)CCc3c[nH]cc3-5)cc2)no1` yielded a growth [1] of 18.5%, a growth [2] of 18.7% and a growth [3] of 26%. For the same compound, the growth [4] was 17.8%, the growth [5] was -6.97% (active) and the growth [6] was 23.2%. For the same compound, the growth [7] was 24% and the growth [8] was 6.68% (active).

With `O=C(CSc1nc2ccccc2c(=O)n1-c1ccc(Cl)cc1)N/N=C/c1ccc(Oc2ccc(Cl)cc2)cc1` the growth [1] was 30.1%, the growth [2] was -17.7% (active) and the growth [3] was 25.1%. For the same compound, the growth [4] was 2.62% (active), the growth [5] was 15.5% and the growth [6] was -67.8% (active). The growth [7] was 20.3% and the growth [8] was 17.4%.

`CCCc1cc2cc(-n3nc(CC)c4c3CC(C)(C)CC4=O)cc(NC3CCC(O)CC3)c2c(=O)[nH]1` (stereo not drawn) was tested, and the growth [1] was 29.6%, the growth [2] was 38.7% and the growth [3] was 0.0389% (active). The growth [4] was 12.3%, the growth [5] was 17.7% and the growth [6] was 6.5% (active). For the same compound, the growth [7] was 8.95% (active) and the growth [8] was 15.4%.

With `COc1ccc([C@@H]2C(=O)N(c3cc(OC)c(OC)c(OC)c3)[C@H]2c2ccc(OC)c(O)c2)cc1` the growth [1] was 94.9%, the growth [2] was -30.1% (active) and the growth [3] was -15.4% (active). For the same compound, the growth [4] was 24.2%, the growth [5] was 10.6% and the growth [6] was 6.47% (active). It also gave a growth [7] of 17% and a growth [8] of 10.7%.

For `O=S1SC(c2ccccc2)=NN1c1cc(F)cc(F)c1` (stereo not drawn), the growth [1] was 1.86% (active), the growth [2] was 7.34% (active) and the growth [3] was 63.3%. It also gave a growth [4] of 59.2%, a growth [5] of 35.6% and a growth [6] of 16.5%. It also gave a growth [7] of 79.6% and a growth [8] of 41.7%.

In the case of `CC1=C(C)C(=O)C(Nc2cccc(C(F)(F)F)c2)=C(Br)C1=O`, the growth [1] is reported as 17.6%, the growth [2] is reported as 110% and the growth [3] is reported as 103%. For the same compound, the growth [4] was 48.7%, the growth [5] was 52.3% and the growth [6] was 20%. The growth [7] was 108% and the growth [8] was 90.7%.
